{"source": "the supplement of paper PMC10037445", "key": {"RAW-Dual [1]": {"system": "RAW-Dual", "test": "IRF Lucia reporter activity, fold change vs agonist alone; higher = enhanced IRF activity", "details": "agonist: MPLA (TLR4) […]", "method_in_brief": "(§1)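 Reporter activity is given as fold change relative to agonist-alone wells. To measure it, 50 nL of library stock was pin-tooled onto RAW-Dual macrophages (50,000 cells/well, DMEM, 384-well plates), a PRR agonist followed 1 h later, and cells stayed at 37 °C, 5% CO2. Twenty hours on, supernatant was assayed for IRF (QuantiLuc luminescence) and NF-κB (QuantiBlue, 620 nm absorbance), and wells under 70% of agonist-control IncuCyte confluency in both mask sets were marked cytotoxic.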"}, "RAW-Dual [2]": {"system": "RAW-Dual", "test": "IRF Lucia reporter activity, fold change vs agonist alone; cytotoxicity flag (confluency mask): cytotoxic (confluency <70% of control); higher = enhanced IRF activity", "method_in_brief": "as §1"}, "RAW-Dual [3]": {"system": "RAW-Dual", "test": "IRF Lucia reporter activity, fold change vs agonist alone; cytotoxicity flag (confluency mask): not cytotoxic; higher = enhanced IRF activity", "method_in_brief": "as §1"}, "[4]": {"details": "agonist: 3'3'-cGAMP (STING) 10 ug/mL"}, "[5]": {"details": "library stock concentration (final ~1000-fold dilution): 10 mM, cytotoxicity flag (confluency mask): not cytotoxic"}}, "note": "Over roughly 2,900 compounds, “IRF Lucia reporter activity, fold change vs agonist alone” has its median near 0.9; the highest 2% begin near 2.8. The sample as a whole holds a higher share of the highest values than the screen did.", "data": [{"smiles": "CCOC(=O)c1cnc2ccc(-c3cncc(NS(=O)(=O)c4ccccc4)c3)cn12", "values": [{"measurement": "IRF Lucia reporter activity", "setting": "RAW-Dual [1]; library stock concentration (final ~1000-fold dilution): 10 mM, cytotoxicity flag (confluency mask): cytotoxic (confluency <70% of control)", "result": 4.46}]}, {"smiles": "CCOC(=O)c1cnc2ccc(-c3cncc(NS(=O)(=O)c4ccccc4)c3)cn12", "note": "(library stock concentration (final ~1000-fold dilution): 10 mM)", "values": [{"measurement": "IRF Lucia reporter activity", "setting": "RAW-Dual [2]; [4]", "result": 0.284}, {"measurement": "IRF Lucia reporter activity", "setting": "RAW-Dual [2]; agonist: LPS (TLR4) 0.1 ug/mL", "result": 4.78}]}, {"smiles": "Nc1nc2cc(-c3ccc4ncc(C(=O)N5CCOCC5)n4c3)ccc2o1", "note": "(library stock concentration (final ~1000-fold dilution): 10 mM)", "values": [{"measurement": "IRF Lucia reporter activity", "setting": "RAW-Dual [3]; [4]", "result": 0.343}, {"measurement": "IRF Lucia reporter activity", "setting": "RAW-Dual [3]; agonist: LPS (TLR4) 0.1 ug/mL", "result": 1.04}]}, {"smiles": "COCCNCCc1cccc(Nc2ncc3c(n2)-c2ccccc2C(c2ccccc2F)C3)c1", "note": "(stereo not given) (library stock concentration (final ~1000-fold dilution): 10 mM)", "values": [{"measurement": "IRF Lucia reporter activity", "setting": "RAW-Dual [2]; [4]", "result": 0.0166}, {"measurement": "IRF Lucia reporter activity", "setting": "RAW-Dual [2]; agonist: LPS (TLR4) 0.1 ug/mL", "result": 0.159}]}, {"smiles": "CN1CCC(c2c(O)cc(O)c3c(=O)cc(-c4ccccc4Cl)oc23)C1CO.Cl", "note": "(stereo not given) (library stock concentration (final ~1000-fold dilution): 10 mM)", "values": [{"measurement": "IRF Lucia reporter activity", "setting": "RAW-Dual [2]; [4]", "result": 0.00862}, {"measurement": "IRF Lucia reporter activity", "setting": "RAW-Dual [2]; agonist: LPS (TLR4) 0.1 ug/mL", "result": 0.0242}]}, {"smiles": "CN(CC1COCCO1)S(=O)(=O)Nc1ccc2ccc3ncc(-c4cnn(C)c4)cc3c(=O)c2c1", "note": "(stereo not given)", "values": [{"measurement": "IRF Lucia reporter activity", "setting": "RAW-Dual [1]; [5]", "result": 0.63}]}, {"smiles": "CN(CC1COCCO1)S(=O)(=O)Nc1ccc2ccc3ncc(-c4cnn(C)c4)cc3c(=O)c2c1", "note": "(stereo not given) (library stock concentration (final ~1000-fold dilution): 10 mM)", "values": [{"measurement": "IRF Lucia reporter activity", "setting": "RAW-Dual [3]; [4]", "result": 0.306}, {"measurement": "IRF Lucia reporter activity", "setting": "RAW-Dual [3]; agonist: LPS (TLR4) 0.1 ug/mL", "result": 0.736}]}, {"smiles": "COC(=O)C1=COC(OC2OC(CO)C(O)C(O)C2O)C2C1CC(O)C2C", "note": "(stereo not given) (library stock concentration (final ~1000-fold dilution): 10 mM)", "values": [{"measurement": "IRF Lucia reporter activity", "setting": "RAW-Dual [3]; [4]", "result": 1.08}, {"measurement": "IRF Lucia reporter activity", "setting": "RAW-Dual [3]; agonist: LPS (TLR4) 0.1 ug/mL", "result": 1.3}]}, {"smiles": "COC(=O)C1=COC(OC2OC(CO)C(O)C(O)C2O)C2C1CC(O)C2C", "note": "(stereo not given)", "values": [{"measurement": "IRF Lucia reporter activity", "setting": "RAW-Dual [1]; [5]", "result": 1.12}]}, {"smiles": "CCCc1cc(C)[nH]c(=O)c1CNC(=O)c1cc(-c2ccc(N3CCN(C)CC3)nc2)nc2c1cnn2C(C)C", "note": "(library stock concentration (final ~1000-fold dilution): 10 mM)", "values": [{"measurement": "IRF Lucia reporter activity", "setting": "RAW-Dual [3]; [4]", "result": 0.763}, {"measurement": "IRF Lucia reporter activity", "setting": "RAW-Dual [3]; agonist: LPS (TLR4) 0.1 ug/mL", "result": 1.35}]}, {"smiles": "CCN(C)S(=O)(=O)Nc1ccc(F)c(C(=O)c2c[nH]c3ncc(-c4cnc(C5CC5)nc4)cc23)c1F", "note": "(library stock concentration (final ~1000-fold dilution): 10 mM)", "values": [{"measurement": "IRF Lucia reporter activity", "setting": "RAW-Dual [3]; [4]", "result": 0.0563}, {"measurement": "IRF Lucia reporter activity", "setting": "RAW-Dual [3]; agonist: LPS (TLR4) 0.1 ug/mL", "result": 0.409}]}, {"smiles": "Cc1c(-c2ccccc2)oc2c(C(=O)OCCN3CCCCC3)cccc2c1=O.Cl", "note": "(library stock concentration (final ~1000-fold dilution): 10 mM water)", "values": [{"measurement": "IRF Lucia reporter activity", "setting": "RAW-Dual [3]; [4]", "result": 1.09}, {"measurement": "IRF Lucia reporter activity", "setting": "RAW-Dual [3]; agonist: LPS (TLR4) 0.1 ug/mL", "result": 0.892}]}, {"smiles": "Cc1c(-c2ccccc2)oc2c(C(=O)OCCN3CCCCC3)cccc2c1=O.Cl", "values": [{"measurement": "IRF Lucia reporter activity", "setting": "RAW-Dual [1]; library stock concentration (final ~1000-fold dilution): 10 mM water, cytotoxicity flag (confluency mask): not cytotoxic", "result": 1.29}]}, {"smiles": "Cc1ccc2c(=O)c3cccc(CC(=O)O)c3oc2c1C", "note": "(library stock concentration (final ~1000-fold dilution): 10 mM)", "values": [{"measurement": "IRF Lucia reporter activity", "setting": "RAW-Dual [3]; [4]", "result": 1.08}, {"measurement": "IRF Lucia reporter activity", "setting": "RAW-Dual [3]; agonist: LPS (TLR4) 0.1 ug/mL", "result": 6.08}]}, {"smiles": "Cc1ccc2c(=O)c3cccc(CC(=O)O)c3oc2c1C", "values": [{"measurement": "IRF Lucia reporter activity", "setting": "RAW-Dual [1]; [5]", "result": 0.965}]}]}
